Data as given in the supplement of paper PMC11634586.
Where a name gives a salt, the structure may show the parent alone. Values without a mark were called inactive.

test system: NCI-H1688; test: inhibition of cell viability relative to untreated control (fraction); higher = stronger growth inhibition, active = 0.5 or more; details: 30 µM; 24 h
Summary of the method: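 Values are inhibition of cell viability expressed as a fraction, derived from viability normalised to untreated cells. NCI-H1688 small cell lung cancer cells in 96-well plates were exposed to a natural compound library (TargetMol) at 30 µM for 24 h at 37°C with 5% CO2, and Cell Counting Kit-8 absorbance at 450 nm was then read.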

Row | Compound | inhibition of cell viability
1 | O=c1c(-c2ccc(O)cc2)coc2cc(O[C@@H]3O[C@H](CO)[C@@H](O)[C@H](O)[C@H]3O)cc(O)c12 [Genistin] | 0.279
2 | N[C@@H](Cc1cc(I)c(O)c(I)c1)C(=O)O [3,5-Diiodotyrosine Dihydrate] | 0.24
3 | OC[C@@H](O)[C@@H](O)CO [Erythritol] | 0.038
4 | COc1cc2ccc(=O)oc2cc1O [Scopoletin] | -0.00563
5 | CC[C@H]1OC(=O)[C@H](C)[C@@H](O[C@H]2C[C@@](C)(OC)[C@@H](O)[C@H](C)O2)[C@H](C)[C@@H](O[C@@H]2O[C@H](C)C[C@H](N(C)C)[C@H]2O)[C@](C)(O)C[C@@H](C)[C@@H]2N[C@@H](COCCOC)O[C@H]([C@H]2C)[C@]1(C)O [Dirithromycin] | 0.0389
6 | COC(=O)C1=CO[C@@H](O[C@@H]2O[C@H](CO)[C@@H](O)[C@H](O)[C@H]2O)[C@@H]2C(CO)=CC[C@H]12 [Geniposide] | 0.00243
7 | CC(=O)OC(C)C(C)C(=O)OCC12C3CC(C)(C)[C@H](O[C@@H]1C[C@]1(C)C3=CCC3C4(C)CCC(O[C@@H]5O[C@H](C(=O)O)[C@@H](O[C@H]6O[C@H](CO)[C@@H](O)[C@H](O)[C@H]6O)[C@H](O)[C@H]5O[C@@H]5OC[C@@H](O)[C@H](O)[C@H]5O)[C@](C)(CO)C4CCC31C)C2O (some centres not stated) [Sodium Aescinate] | 0.524 (active)
8 | O=C(O)CCCCCCCC(=O)O [Azelaic acid] | 0.133
9 | COc1cc(C=O)ccc1O [Vanillin] | 0.219
10 | C=CCc1ccc(O)c(-c2ccc(O)c(CC=C)c2)c1 [Honokiol] | 0.844 (active)
11 | NCCCC(=O)O [4-Aminobutyric acid] | -0.231
12 | CC(=O)O[C@]1(C(C)=O)CC[C@H]2[C@@H]3C[C@H](C)C4=CC(=O)CC[C@]4(C)[C@H]3CC[C@@]21C [Farlutin] | 0.01
13 | O=C(/C=C/c1ccc(O)c(O)c1)O[C@@H]1C[C@](O)(C(=O)O)C[C@@H](O)[C@H]1O [Chlorogenic Acid] | 0.162
14 | C[C@H]1O[C@@H](O[C@H]2[C@@H](O)C[C@H](O[C@H]3[C@@H](O)C[C@H](O[C@H]4CC[C@@]5(C)[C@H](CC[C@@H]6[C@@H]5CC[C@]5(C)[C@@H](C7=CC(=O)OC7)CC[C@]65O)C4)O[C@@H]3C)O[C@@H]2C)C[C@H](O)[C@@H]1O [Digitoxin] | 0.981 (active)
15 | COc1ccc(/C=C/C(=O)O)cc1O [Isoferulic acid] | -0.0461
16 | C[n+]1cccc(C(=O)[O-])c1 [Trigonelline] | -0.0163
17 | O=C(CCc1ccc(O)cc1)c1c(O)cc(O)cc1O [Phloretin] | -0.0149
18 | COc1ccc([C@@H]2CC(=O)c3c(O)cc(O[C@@H]4O[C@H](CO[C@@H]5O[C@@H](C)[C@H](O)[C@@H](O)[C@H]5O)[C@@H](O)[C@H](O)[C@H]4O)cc3O2)cc1O [Hesperidin] | 0.0198
19 | OC[C@H]1O[C@@H](O[C@@H]2[C@@H](CO)OC(O)(CO)[C@H]2O)[C@H](O)[C@@H](O)[C@H]1O (mixture of isomers) [Lactulose] | 0.135

Row | Compound | inhibition of cell viability
20 | O=C(CCc1ccc(O)cc1)c1c(O)cc(O)cc1O[C@@H]1O[C@H](CO)[C@@H](O)[C@H](O)[C@H]1O [Phlorizin] | -0.0544
21 | COC1=C(OC)C(=O)C(C/C=C(\C)CC/C=C(\C)CC/C=C(\C)CC/C=C(\C)CC/C=C(\C)CC/C=C(\C)CC/C=C(\C)CC/C=C(\C)CC/C=C(\C)CCC=C(C)C)=C(C)C1=O [Coenzyme Q10 (CoQ10)] | -0.0281
22 | N[C@H]1C(O)O[C@H](CO)[C@@H](O)[C@@H]1O (some centres not stated) [Glucosamine sulfate] | 0.381
23 | CC(/C=C/C=C(\C)C(=O)O[C@@H]1O[C@H](CO[C@@H]2O[C@H](CO)[C@@H](O)[C@H](O)[C@H]2O)[C@@H](O)[C@H](O)[C@H]1O)=C\C=C\C=C(C)\C=C\C=C(/C)C(=O)O[C@@H]1O[C@H](CO[C@@H]2O[C@H](CO)[C@@H](O)[C@H](O)[C@H]2O)[C@@H](O)[C@H](O)[C@H]1O [Crocin] | 0.267
24 | COc1cc(CNC(=O)CCCC/C=C/C(C)C)ccc1O [Capsaicin] | 0.0438
25 | Cc1cc2nc3c(=O)[nH]c(=O)nc-3n(C[C@H](O)[C@H](O)[C@H](O)CO)c2cc1C [Riboflavin] | 0.284
26 | C/C=C1\[C@H]2C=C(C)C[C@]1(N)c1ccc(=O)[nH]c1C2 [(-)-Huperzine A (HupA)] | 0.178
27 | COc1cc2ccc(=O)oc2c(O)c1O [Fraxetin] | -0.0287
28 | O=c1c(-c2ccc(O)cc2)coc2cc(O[C@@H]3O[C@H](CO)[C@@H](O)[C@H](O)[C@H]3O)ccc12 [Daidzin] | -0.0211
29 | COc1ccc(CCC(=O)c2c(O)cc(O[C@@H]3O[C@H](CO)[C@@H](O)[C@H](O)[C@H]3O[C@@H]3O[C@@H](C)[C@H](O)[C@@H](O)[C@H]3O)cc2O)cc1O [Neohesperidin Dihydrochalcone (Nhdc)] | -0.0245
30 | O=C(O)CCCC[C@@H]1CCSS1 [Thioctic acid] | -0.0532
31 | O=c1cc(-c2ccc(O)c(O)c2)oc2cc(O)cc(O)c12 [Luteolin] | 0.794 (active)
32 | C=C[C@H]1[C@H](O[C@@H]2O[C@H](CO)[C@@H](O)[C@H](O)[C@H]2O)OC=C2C(=O)OCC[C@]21O [Swertiamarin] | -0.0605
33 | CC(C)C1=CC2=CC[C@@H]3[C@](C)(CCC[C@@]3(C)C(=O)O)[C@H]2CC1 [Abietic Acid] | 0.0466
34 | CCNC(=O)CC[C@H](N)C(=O)O [L-Theanine] | -0.151
35 | OC[C@H]1O[C@@H](O[C@@H]2OC=C[C@H]3[C@H](O)[C@@H]4O[C@]4(CO)[C@@H]23)[C@H](O)[C@@H](O)[C@@H]1O [Catalpol] | -0.0576
36 | CC(C)=CCOc1c2ccoc2cc2oc(=O)ccc12 [Isoimperatorin] | -0.0286
37 | Cc1ncc(C[n+]2csc(CCO)c2C)c(N)n1 [Thiamine hydrochloride] | -0.123
